Results taken from PubChem BioAssay AID1347075 (National Center for Advancing Translational Sciences (NCATS), 2019).
In all, about 400,000 compounds went through this assay and about 5,500 (1.4%) were called active. About 9% were inconclusive and are not listed. Calls follow the shape of the dose curve; as a rule, active = well fitted cell-killing curve with a large enough effect; inconclusive = small, poorly fitted or top-dose-only effect, or effect the other way; inactive = flat fitted curve, though single readings scatter. Shown is part of a subset that was picked to be rich in actives. A call without a number means that no potency is given here.
Potency is read from the fitted curve at half-maximal effect.

Experiment: qHTS assay for MDR1-selective chemotherapeutics: Primary screen using the parental adenocarcinoma cell KB-3-1; also: nearly all actives have a fitted effect of over 60% in size
Conditions: KB-3-1 viability, CellTiter-Glo ATP luminescence, 72 h; series mostly up to 46.1 µM
Outline: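 Screening of KB-3-1 cells (DMEM, 10% FBS, phenol-red free) ran from lowest to highest compound concentration; after 72 h at 37 °C viability was read luminescently and curves fitted.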
In the case of CCc1ccc2oc(-c3ccc(NC(=O)c4cc5ccccc5o4)cc3)nc2c1, the Potency is reported as “inactive”. For COc1ccc2c(c1OC)C(=O)OC2Nc1nc(-c2ccccc2)cs1 (stereo not drawn), the Potency was 3.66 µM (active). For O=C(CSc1ccccc1)Nc1ccc(C(=O)Nc2cccc(O)c2)cc1, the Potency was “inactive”. With Cc1ccc(C(=O)COC(=O)C(Cc2c[nH]c3ccccc23)NC(=O)c2ccc(Br)cc2)cc1 (stereo not drawn) the Potency was “inactive”. For Cc1nnc(NC(=O)CSc2nccn2-c2cccc(C)c2C)s1, the Potency was 3.66 µM (active). In the case of CC1CCN(S(=O)(=O)c2ccc3c(ccn3CCC(=O)NCc3ccc(N(C)C)cc3)c2)CC1, the Potency is reported as “inactive”. In the case of COc1cc(Cn2c3ccc(NC(=O)CC(C)c4ccccc4)cc3c(=O)n2C)ccc1F (stereo not drawn), the Potency is reported as 16.4 µM (active). For CCc1ccc(C(=O)CC2(O)C(=O)N(CCc3ccccc3)c3ccc(Br)cc32)cc1 (stereo not drawn), the Potency was “inactive”. For N#Cc1nc(/C=C/c2ccc(F)cc2)oc1NCc1ccc(F)cc1, the Potency was “inactive”. With Clc1ccc(CSc2nncn3c2cc2occc23)cc1 the Potency was “inactive”. In the case of O=C(c1ccc(Oc2ccc(Cl)cc2)c([N+](=O)[O-])c1)N1CCCC1, the Potency is reported as “inactive”. For CCCOc1ccccc1C1CC(=O)Nc2cc3c(cc21)OCO3 (stereo not drawn), the Potency was 2.59 µM (active). In the case of Cc1nnc(N2CCC(C(=O)Nc3ccc(F)cc3)CC2)c2nn(-c3ccc(Cl)cc3)c(C)c12, the Potency is reported as “inactive”. In the case of COc1ccc(OC)c(S(=O)(=O)Nc2cccc(-c3ccc4nncn4n3)c2)c1, the Potency is reported as “inactive”. In the case of O=C1CCc2cc(S(=O)(=O)Nc3cccc(Oc4ccccc4)c3)ccc2N1, the Potency is reported as “inactive”. For CCC(=O)N1CCc2cc(Br)cc(S(=O)(=O)NCc3ccc(Cl)cc3)c21, the Potency was “inactive”. With COc1ccc(N2CCN(S(=O)(=O)c3ccc4c(c3)CC(=O)N4)CC2)cc1 the Potency was “inactive”. With Cc1ccc(C(=O)Nc2ccc3[nH]c(=O)c(=O)[nH]c3c2)cc1 the Potency was “inactive”. In the case of Nc1ccc(C(=O)N2CCN(S(=O)(=O)c3ccc(Cl)cc3)CC2)cc1[N+](=O)[O-], the Potency is reported as “inactive”. In the case of CCCc1nc2sc3c(c2c(=O)n1NC(=O)CCCl)CCCC3, the Potency is reported as 23.1 µM (active). In the case of Cc1ccc(CS(=O)(=O)c2ncc(Cl)c(C(=O)Nc3nnc(C)s3)n2)cc1, the Potency is reported as 20.6 µM (active). With O=C1OC(C(=O)Nc2cccc(Br)c2)Cc2ccccc21 (stereo not drawn) the Potency was “inactive”. For CSc1nc(-c2ccccc2)nc(C(Cl)Cl)n1, the Potency was 2.91 µM (active). In the case of Cc1c2cnn(CC(=O)NCc3ccccn3)c(=O)c2c(C)n1Cc1ccc(Cl)cc1, the Potency is reported as “inactive”. In the case of Nc1ncnc2nnsc12, the Potency is reported as “inactive”. With CN(N=O)c1ccc(C=C2c3ccccc3-c3ccccc32)cc1 the Potency was “inactive”. For CC(C)c1cc(C(=O)N/N=C/C(Br)=C/c2ccccc2)n[nH]1, the Potency was 10.3 µM (active). For COc1ccccc1C(=O)Nc1nc2nc(-c3ccccc3)cc(=O)n2[nH]1, the Potency was “inactive”. With CCOC(=O)Cc1ccc(NC(=O)Nc2c[nH]c(=O)[nH]c2=O)cc1 the Potency was “inactive”. With CCc1nc(N2CCN(C(C)=O)CC2)c2c3c(sc2n1)CCCC3 the Potency was “inactive”. In the case of O=C(Cn1cnc2c(cnn2-c2ccc(F)cc2)c1=O)NCCc1ccccc1, the Potency is reported as “inactive”. With C=C1C=C(C(F)F)n2ncc(C(=O)NCCc3ccccc3OC)c2N1 the Potency was “inactive”. For Cc1cccc(C)c1NC(=O)CNC(=O)c1c(C)nn(-c2ccccc2)c1C, the Potency was “inactive”. For COc1ccc(C(=NN)c2ccc(OC)cc2)cc1, the Potency was “inactive”. With O=C(Nc1ccc2c(c1)CCC2)c1cccc(S(=O)(=O)N2CCN(c3ccc(F)cc3)CC2)c1 the Potency was “inactive”. For Cc1ccc(NC(=S)N(CCCN2CCCC2)Cc2cccn2Cc2ccc(Cl)cc2)cc1, the Potency was 20.6 µM (active). With CC1CCCCN1S(=O)(=O)c1ccc(C(=O)Nc2nnc(-c3cccs3)o2)cc1 (stereo not drawn) the Potency was 9.2 µM (active). In the case of COc1cccc(-c2cnc3c(NC(C)=O)cc(-c4cccc(NC(C)=O)c4)cn23)c1, the Potency is reported as “inactive”. In the case of Cc1ccc2oc(=O)c3cnn(CC(=O)N4CCN(c5cccc(Cl)c5)CC4)c3c2c1, the Potency is reported as “inactive”. With Cc1ccc(Nc2nc(-c3ccc(O)cc3O)cs2)nc1 the Potency was 20.6 µM (active). For Cc1cc2c(cc1C)C(c1cccc(OC(C)C)c1)CC(=O)N2 (stereo not drawn), the Potency was “inactive”. In the case of COc1ccccc1NC(=O)c1sc2nc(C)c(C(=O)Nc3ccc(Cl)cc3)c(-c3ccc(Br)cc3)c2c1N, the Potency is reported as “inactive”. For COc1ccccc1CNC(=O)CCCCn1c(=O)c2ccccc2n(CC(=O)Nc2cc(Cl)ccc2C)c1=O, the Potency was “inactive”. In the case of O=C(CO/N=C/c1ccccc1O)NNC(=O)c1ccccc1Cl, the Potency is reported as “inactive”. With COc1cccc2c1C(=O)c1c(O)c3c(c(O)c1C2=O)CC(O)(C(C)=NNC(=O)c1ccc(Cl)c(Cl)c1)CC3OC1CC(N)C(O)C(C)O1 (stereo not drawn) the Potency was 2.06 µM (active). With O=C(CSCc1cccs1)N1CCCC1 the Potency was “inactive”. For Nc1nc(N)c(N=O)c(N)n1, the Potency was “inactive”. In the case of Cc1cc(=O)n(CC(=O)Nc2cccc([N+](=O)[O-])c2)c(-n2nc(C)cc2C)n1, the Potency is reported as “inactive”. With O=C(CSc1nc2c(c(=O)[nH]1)CN(Cc1ccc(F)cc1)CC2)Nc1ccccc1Cl the Potency was “inactive”. In the case of CCc1ccccc1N1CN(Cc2ccco2)CNC1=S, the Potency is reported as “inactive”. With COc1ccccc1NC(=O)CN1C(=O)c2ccccc2Sc2ccc(C(=O)N3CCCC3)cc21 the Potency was “inactive”. For CC(C)(O)c1ccccc1CC[C@H](SCC1(CC(=O)O)CC1)c1cccc(/C=C/c2ccc3ccc(Cl)cc3n2)c1, the Potency was “inactive”. For CCC(=O)N1CCc2cc(S(=O)(=O)NC(C(=O)Nc3ccc(C(C)=O)cc3)C(C)C)ccc21 (stereo not drawn), the Potency was “inactive”. In the case of CC(=O)c1c(C)[nH]c(C(=O)COc2ccc3c(C)cc(=O)oc3c2)c1C, the Potency is reported as 14.6 µM (active). For CC1CCN(C(=O)c2ccc(S(=O)(=O)Cc3cc(F)ccc3F)c([N+](=O)[O-])c2)CC1, the Potency was 23.1 µM (active). In the case of CC1CCCCC1NC(=O)COc1ccc(C#N)cc1 (stereo not drawn), the Potency is reported as “inactive”. For O=C(NCCC1=CCCCC1)c1ccc2c(c1)N(Cc1ccccc1F)C(=O)c1ccccc1S2(=O)=O, the Potency was “inactive”. With Cc1ccc(C)c(Oc2c(C(F)(F)F)oc3c(CN4CCN(C)CC4)c(O)ccc3c2=O)c1 the Potency was “inactive”. With COc1cccc(N2CCN(S(=O)(=O)c3cc(Br)cc4c3N(C(=O)C3CC3)CC4)CC2)c1 the Potency was “inactive”. With CC1CN(S(=O)(=O)c2ccc(C(=O)Nc3sccc3C(N)=O)cc2)CC(C)O1 (stereo not drawn) the Potency was “inactive”. In the case of Cc1cccc(Nc2nc(C)nc(N)c2S(=O)(=O)c2ccccc2)c1, the Potency is reported as “inactive”. For O=C(CCC1N=C2c3ccccc3N=C(SCc3ccccc3F)N2C1=O)NCCc1ccccc1 (stereo not drawn), the Potency was “inactive”. For COc1cccc(N2CCN(S(=O)(=O)c3ccc4c(c3)CCCN4C(C)=O)CC2)c1, the Potency was “inactive”. In the case of O=C(CCS(=O)(=O)c1cc(Br)cc2c1N(C(=O)C1CC1)CC2)Nc1ccc(Br)cc1F, the Potency is reported as “inactive”. For COc1ccc2cc(CNc3ccc(OC)c(OC)c3)c(=O)n(CC(=O)Nc3ccccc3F)c2c1, the Potency was “inactive”. In the case of COc1ccc(-c2nn(CC(=O)Nc3ccccc3F)c3c2cnc2ccc(F)cc23)cc1, the Potency is reported as “inactive”. For COc1ccc(S(=O)(=O)c2cn(C)c3cc(N4CCCCC4)c(F)cc3c2=O)cc1, the Potency was “inactive”. For O=C(Nc1ccc2ccccc2c1)Nc1nnc(-c2ccc(O)cc2)s1, the Potency was “inactive”. With CC(=O)OC1=C(C(C)=O)N(Cc2ccccc2)S(=O)(=O)c2ccccc21 the Potency was “inactive”. In the case of Cc1cccc(Cn2c(SCc3ccc(C(=O)N4CCC(C)CC4)cc3)nc3ccncc32)c1, the Potency is reported as 23.1 µM (active). With O=C(NCc1ccc(Cl)cc1)c1ccc2c(c1)nnn2C1CCCC1 the Potency was “inactive”. In the case of CCc1ccc(N(CC)C(=O)CCn2cnc3onc(-c4ccc(F)cc4)c3c2=O)cc1, the Potency is reported as “inactive”. For COc1ccc(Nc2cc(=O)n(-c3ccccc3)c3c2c(=O)n(C)c(=O)n3C)cc1, the Potency was “inactive”. For COc1ccc(N(C)C(=O)C2CCN(S(=O)(=O)c3cc(Br)cc4c3N(C(C)=O)CC4)CC2)cc1, the Potency was “inactive”. In the case of COc1ccccc1NC(=O)c1cc(C2CC2)nc2c1c(C)nn2-c1ccc(C)cc1, the Potency is reported as “inactive”. For O=C(CCNC(=O)c1ccc(Cl)cc1)NC1CCCc2ccccc21 (stereo not drawn), the Potency was 7.31 µM (active). In the case of COc1cc(C2CC(=O)Oc3cc(OC)c(OC)c(OC)c32)cc(OC)c1OC (stereo not drawn), the Potency is reported as “inactive”. With COc1cccc(-n2c(SCC(=O)NC3CCCCC3)nc3n[nH]c(C)c3c2=N)c1 the Potency was 13 µM (active). With Cc1cccc(CNC(=O)c2cnc3sc(N4CCCCC4)nn3c2=O)c1 the Potency was “inactive”. With CC1CCCN(c2csc3ccc(F)cc3c2=O)C1 (stereo not drawn) the Potency was “inactive”. With C=CCn1c(CC(=O)Nc2cccc(OC)c2)nnc1SCC(=O)NC1CCCCC1 the Potency was “inactive”. For O=C(Nc1nnc(Cc2ccc(Cl)cc2)s1)c1ccncc1, the Potency was “inactive”. With CN(C)c1ccc(/C=N\Nc2ccc([N+](=O)[O-])cc2[N+](=O)[O-])cc1Cl the Potency was “inactive”. In the case of COc1ccc(CN2C(=O)C(NC(=O)c3cccc(C)c3)(C(F)(F)F)N=C2c2ccccc2)cc1 (stereo not drawn), the Potency is reported as “inactive”. With CCc1ccc2oc(-c3ccc(C)c(NC(=O)/C=C/c4ccco4)c3)nc2c1 the Potency was “inactive”. For CCN(CCCNC(=O)c1cc2c(=O)n(CC)c3ccccc3c2s1)Cc1ccccc1, the Potency was “inactive”. In the case of CC1(Cc2ccccc2C#N)C(=O)Nc2ccc(-c3ccc4[nH]ccc4c3)cc21 (stereo not drawn), the Potency is reported as 6.51 µM (active). With Cc1cc(C)cc(NC(=O)Cn2c(=O)c3ccccc3n3nncc23)c1 the Potency was “inactive”. With NC(=O)Nc1ccc(C(=O)OCC(=O)NC2CCCc3ccccc32)cc1 (stereo not drawn) the Potency was “inactive”. In the case of CCOC(=O)c1cccc(NC(=O)Cn2cnc3nc4c(cc3c2=O)CCCC4)c1, the Potency is reported as “inactive”. In the case of Cc1cc(-c2ccc(S(=O)(=O)N3CCc4ccccc4C3)s2)on1, the Potency is reported as “inactive”. In the case of O=C(CCl)Nc1cccc(CP(=O)(c2ccccc2)c2ccccc2)c1, the Potency is reported as 13 µM (active). For O=c1cc(COc2cccc(C(F)(F)F)c2)nc2sc3c(n12)CCCC3, the Potency was “inactive”. For Cc1ccc(Nc2ccc3cc(S(=O)(=O)N4CCCCC4)ccc3n2)cc1F, the Potency was “inactive”. For COc1ccc(C2CC(=O)Nc3c2c(=O)nc2c(C)cccn32)cc1OC (stereo not drawn), the Potency was “inactive”. For Cc1ccc2c(c1)C1CN(C)CCC1N2S(=O)(=O)c1ccc(Oc2ccc([N+](=O)[O-])cc2)cc1 (stereo not drawn), the Potency was 18.4 µM (active). With COc1cc(C(=O)NCc2ccncc2)cc(Br)c1OCc1ccccc1 the Potency was “inactive”. In the case of CC(C)C(=O)Nc1cccc(NC(=S)NC(=O)C(c2ccccc2)c2ccccc2)c1, the Potency is reported as 20.6 µM (active).
